# Columns and labels:
# Experiment in all cases: PBM binding z-score (relative to random genomic background probes); higher = stronger binding; sequences stand for … in GC…GCGATTGACAGCGTAGAATGAAGG
# [1] = system: PPARg:RXRa IVT, anti-PPARg (NR concentration 270 nM, RXRa partner concentration 90 nM)
# How it was run: (§1)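 Custom Agilent 4×180K protein-binding microarrays carried double-stranded probes, each with a 34-nt variable region. These regions held direct-repeat seeds, single-nucleotide variants, half-site ablations and random human genomic background sequences. Ligand-free nuclear receptor dimers were incubated on the arrays for 1 h, antibodies against each partner (one per run) detected binding, and scanned fluorescence was regression-normalized. Binding z-scores take the random background probes as reference.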
# [2] = system: PPARg DBDmut:RXRa IVT, anti-PPARg (DBD mutation: PPARg1 K132A/R137A, NR concentration 270 nM, RXRa partner concentration 90 nM)
# How it was run: as §1
# [3] = system: PPARg DBDmut IVT, anti-PPARg (DBD mutation: PPARg1 K132A/R137A, NR concentration 270 nM)
# How it was run: as §1
# [4] = system: PPARg homodimer (NR concentration 180 nM)
# How it was run: as §1
# [5] = system: PXR homodimer (NR concentration 270 nM)
# How it was run: as §1
# [6] = system: RARa homodimer (NR concentration 270 nM)
# How it was run: as §1
# [7] = system: RARb:RXRa (NR concentration 270 nM, RXRa partner concentration 90 nM)
# How it was run: as §1
# [8] = system: RARb homodimer (NR concentration 270 nM)
# How it was run: as §1
# [9] = system: RARg homodimer (NR concentration 270 nM)
# How it was run: as §1
# [10] = system: RXRa DBDmut IVT, anti-RXR (DBD mutation: RXRa K156A/R161A, NR concentration 90 nM)
# How it was run: as §1
# [11] = system: THRa:RXRa (NR concentration 90 nM, RXRa partner concentration 90 nM)
# How it was run: as §1
# [12] = system: THRa homodimer (NR concentration 90 nM)
# How it was run: as §1
# [13] = system: VDR homodimer (NR concentration 270 nM)
# How it was run: as §1
# [14] = system: RARg:RXRa (NR concentration 270 nM, RXRa partner concentration 90 nM)
# How it was run: as §1
# [15] = system: RARa:RXR (NR concentration 270 nM, RXRa partner concentration 90 nM)
# How it was run: as §1
# [16] = system: RXRa homodimer (NR concentration 180 nM)
# How it was run: as §1
Sequence,PBM binding z-score [1],PBM binding z-score [2],PBM binding z-score [3],PBM binding z-score [4],PBM binding z-score [5],PBM binding z-score [6],PBM binding z-score [7],PBM binding z-score [8],PBM binding z-score [9],PBM binding z-score [10],PBM binding z-score [11],PBM binding z-score [12],PBM binding z-score [13],PBM binding z-score [14],PBM binding z-score [15],PBM binding z-score [16]
TATACGGGGTCAAAGGCCAGAGTACGAATGTCGA,6.45,4.68,3.02,3.58,1.98,1.66,5.29,4.34,6.78,4.48,4.43,1.72,5.21,–,–,–
CAAACAAGGTCACAGAGGTCAAAGTCCGTGCGTA,7.16,3.22,4.2,6.67,14.1,3.72,–,5.85,9.05,4.67,5.03,4.36,9.97,–,–,–
TCTAGTAGGTCAAAGGTCACACACTCGAAATGCG,9.26,6.06,3.11,7.45,2.56,5.05,–,5.5,7.76,2.77,4.73,2.3,3.32,–,–,–
CCTGCTAGGTCAAAGGTCAGCTAAAGCAGCTCGC,7.37,3.16,2.19,7.33,0.666,3.79,–,4.91,7.57,2.83,4.6,1.41,1.75,–,–,–
GATACGGGGTCAAGGCCAGAGTACGCGTATTGAT,6.14,2.81,2.07,4.21,1.08,2.18,5.26,4.32,6.89,4.16,4.23,2.04,4.85,7.3,–,–
AATACAGGGTCATCGTAGGTCAGAGTACGCACAG,5.07,3.45,1.68,3.34,1.57,1.7,4.69,4.58,5.81,3.75,–,2.38,4.46,6.41,6.33,6.77
AATACGGGGTCATCGTAGGCCAGAGTACGCACAG,5.98,1.67,2.1,3.3,1.94,1.73,5.09,4.48,7.15,4.86,4.99,2.62,6.13,–,–,–
CGTCCAAGGTCATAGAGGTCAGTGAATGCCGAGT,4.48,0.246,1.44,7.41,13.8,3.94,5.39,5.34,7.75,4.4,4.38,3.51,7.8,7.06,–,7.55
CGTCAAAGTTCAACTAAGGTCACGTAAAGCACGC,3.7,0.74,1.77,6.25,12.2,3.25,–,6.11,8.89,4.75,–,5.58,6.52,–,–,7.65
ACTTACGGGTCAACGAGGTCATAGCACGCGTATA,5.29,2.33,3.32,4.63,11.6,2.3,4.82,5.04,6.95,3.65,–,3.64,7.5,7.14,7.02,–
CGTCAAAGGTCAACTAAGGTAACGTAAAGCACGC,5.93,1.03,0.957,4.87,1.59,3.77,–,5.33,9.23,3.52,5.48,2.46,2.23,–,6.58,–
CAAACCAGGTCAAAGGTCAAAGTCGAGCCAACCA,7.43,2.48,1.06,4.04,2.11,3.33,5.8,5.45,7.49,3.71,5.07,2.57,3.91,8.97,9.04,–
GGAACGAGGGCATTCGAGTTCATAGCATGGCGAT,2.61,0.143,-0.584,0.888,14,-0.506,2.75,2.4,2.58,3.99,–,-0.00454,8.72,2.51,2.84,2.5
ATATGTAGGTCAAGGGTCATTCAGGTTGGTTCGC,9.34,5.02,3.68,4.44,2.53,1.72,5.35,5.1,6.02,2.84,4.58,2.22,4.28,7.22,–,–
TTACCAAGGTCAAAGGTCGTTGATGCACGCCTTG,6.12,2.16,2.19,4.12,2.27,1.08,–,4.89,6.63,3.96,4.73,2.76,4.36,–,–,–
CCTACTGGGTCAAAGGTCATTGATTCCAATGCTC,8.67,3.67,3.47,7.2,3.3,2.65,–,5.06,5.88,2.87,4.52,1.69,3.95,–,–,–
CCTTAGGGGTCACTCCAGGTTATAGCATCGGAGT,5.37,2.85,0.901,3.42,0.789,1.3,5.36,4.71,7.07,4.21,–,0.963,4.35,–,–,–
TCTAGTTGGTCAAAGGTCACGCACTCGAAATGCG,6.68,3.73,2.56,6.55,1.96,4.59,–,5.32,7.23,1.92,4.31,2.52,3.12,–,–,8.9

Sequence,PBM binding z-score [1],PBM binding z-score [2],PBM binding z-score [3],PBM binding z-score [4],PBM binding z-score [5],PBM binding z-score [6],PBM binding z-score [7],PBM binding z-score [8],PBM binding z-score [9],PBM binding z-score [10],PBM binding z-score [11],PBM binding z-score [12],PBM binding z-score [13],PBM binding z-score [14],PBM binding z-score [15],PBM binding z-score [16]
GCTTAAGGGTCAAAGGTTATAGCATGAATAGAAT,5.94,2.24,1.36,4.8,0.657,1.94,–,4.32,7.11,3.54,4.14,-0.296,2.8,–,–,9.83
CAAACTAGGTCAAGAGGTCAAAGTTCGCTTCCCG,8.83,3.82,5.91,10.9,5.01,4.53,5.51,5.71,7.43,3.49,4.67,2.78,5.53,8.33,–,8.33
GCTTAGGGGTCAAAGGTTATAGCATGAATAGAAT,6.52,3.02,2.44,2.86,1.2,1.8,–,4.64,7.06,4.82,4.68,0.683,4.44,–,–,–
CGTCAAAGTTCAACTAAGGTTACGTAAAGCACGC,2.44,1.54,1.43,3.83,8.22,1.91,5.44,5.67,7.26,4.73,–,2.2,4.89,6.64,5.27,6.03
CAAACGAGGTCAAGAGGTCAAAGTCCGCTTCCCG,7.14,1.86,1.69,5.31,6.05,2.73,–,6.42,8.65,4.19,–,4.11,6.32,–,8.32,–
AGTCAAAGTTCATCTAGGTCACGTAAGATATGCT,6.09,1.86,2.18,4.77,13.9,2.4,–,5.12,7.35,4.81,4.62,2.83,7.84,6.63,6.05,5.75
CCTTAGGGGTCACGAGGTTATAGCACGACGAGCG,6.5,3.28,2.27,5.3,0.897,2.78,–,5.21,8.18,4.14,4.53,1.8,4.55,–,–,–
CAAAATAGGTCACGAAAGGTCAAAGTCGAATGAC,8.54,5.84,4.87,10.7,3.21,7.69,6.03,5.79,8.76,2.5,5.07,1.51,3.8,–,–,8.89
CTACCAAGGTCAACAAGGTCGTTGATTACTATTC,4.74,1.26,1.4,4.44,12.6,3.35,–,5.25,6.92,4.65,–,3.68,7.86,6.87,6.63,6.84
AGAACGAGGTCACGCTGAGTTGATAGCAGAGTAG,7.41,3.83,1.29,4.17,2.35,1.26,–,4.38,7.61,4.36,4.37,3.59,5.15,–,6.71,–
CGTCTAAGGTCATAGGAGGTCAGTGAAGACAGAT,4.85,1.68,1.09,6.3,6.55,3.85,5.66,5.47,7.8,4.42,5.51,4.81,4.89,7.35,–,7.22
CGTCCAAGGTCAAAGGTCATTGAAGAGATGACGG,6.27,2.57,0.832,5.55,4.59,5.35,6.2,5.63,8.52,4.24,–,3.04,5.06,–,–,–
CCTACTGGGTCACGAAAGGTCATTGATTCAGTGA,8.65,1.64,2.22,4.41,2.09,2.35,–,5.9,6.81,1.69,–,1.82,2.59,6.96,–,7.05
CAAACCAGGTCAAGAGGTCAAAGTCCGCTTCCCG,6.81,3.85,3.15,8.14,3.35,3.47,5.6,5.59,7.56,3.21,–,3.54,5.13,8.29,8.42,8.5
CAAACTAGGTCACGAGAGGTCAAAGTCGAATGAC,9.18,3.71,4.06,5.24,3.95,2.65,5.51,5.6,8.3,2.82,–,2.88,5.09,7.59,7.58,7.93
CCTCGGAGGTCAACAGGAGGTCAGAGCTGCCAGA,4.76,-0.0592,-0.488,5.25,1.63,1.53,–,5.7,7.73,3.36,4.73,1.81,3.37,–,–,7.54
ATATGTAGGTTAGGGGTCATTCAGGTTGGTTCGC,7.13,1.75,2,5.22,6.76,2.76,3.82,4.47,4.38,2.85,3.99,2.88,6.78,5.63,–,7.75
ATATGTAGGTTAAAGGTCATTCAGGTTGGTTCGC,8.56,4.82,3.73,4.43,7.91,3.28,4.74,4.8,5.37,2.47,4.31,1.97,5.11,6.81,–,–
